This is an account of results in PubChem BioAssay AID1626 (SRMLSC, 2009).

As a reminder, the inhibition is the drop in the measured response relative to a control, in per cent.

Among all 220,000 compounds or so, about 2,000 (0.91%) were called active. Another 2% or so got no clear call; they are omitted. Not all results are given here. Entries with a potency or affinity are not part of this list. A number with no mark means an inactive call. Rule as the data show it: inconclusive = inhibition above about 80% without an active follow-up result; inactive = below that; test concentration not stated here.

The nature of the test: M. tuberculosis H37Rv growth inhibitors, H37Rv strain (AID 1626).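 Also: bacteria incubated seven days before Alamar blue readout; 0% = bacteria only wells and 100% = bacteria with antibiotic wells.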 The note with it: stronger effect = higher value, concentration not given here.
Take `COc1ccc(C(=O)c2ccc3oc(-c4ccc(OC)cc4)c(C#CCCO)c3c2)cc1`: the inhibition was 6.95%.

On to `Cc1ccccc1NC(=O)c1ccc(F)c(S(=O)(=O)N2CCCCC2)c1`, for which the inhibition is -2.34%.

Take `CCn1cc(Br)c(C(=O)Nc2ccc(F)c(Cl)c2)n1`: the inhibition is -11.6%.

`CCOCCCNC(=O)c1ccc(NC(C)=O)cc1`: the inhibition is -8.03%.

For the compound `CC(=O)C1=C(O)C(=O)N(C)C1c1ccccc1F` (configuration not stated), the inhibition was 0.41%.

Turning to `CN(C[C@H](Cc1ccccc1)N(C[C@H](CC1CCCCC1)N(CCc1ccccc1)N=O)N=O)N=O`, the inhibition is -1.37%.

As to `CC(C)Sc1ncc(S(=O)(=O)c2ccccc2)c(=O)[nH]1`, the inhibition was -2.21%.

With `CCCCn1c(O)c(C(CC)=Nc2ccc(C(=O)O)cc2)c(=O)[nH]c1=O`, the inhibition was -1.19%.

With `CCCCn1c(O)c(C(C)=Nc2ccc(C(=O)O)cc2)c(=O)[nH]c1=O`, the inhibition was -16.2%.

As for `CCCCn1c(O)c(C(CC)=Nc2ccc3c(c2)CCC3)c(=O)[nH]c1=O`, the inhibition is 74.9%.

Turning to `CCCCn1c(O)c(C(C)=Nc2ccc3c(c2)CCC3)c(=O)[nH]c1=O`, the inhibition was 7.92%.

With `C=CCn1c(O)c(C(C)=Nc2ccc(C(=O)O)cc2)c(=O)[nH]c1=O`, the inhibition was -11.5%.

Take `C=CCn1c(O)c(C(C)=Nc2ccc3c(c2)CCC3)c(=O)[nH]c1=O`: the inhibition was 54.5%.

For `CCCCn1c(O)c(C(CC)=Nc2ccc(OC)cc2OC)c(=O)[nH]c1=O`, the inhibition was -1.05%.

As for `C=CCn1c(O)c(C(C)=Nc2ccc(NC(C)=O)cc2)c(=O)[nH]c1=O`, the inhibition was -0.17%.

In the case of `O=C(O)CC(CNS(=O)(=O)c1cccc2nsnc12)c1ccccc1` (configuration not stated), the inhibition was 2.51%.

With `O=C1CC(c2nc3ccccc3[nH]2)CN1c1cccc(C(F)(F)F)c1` (configuration not stated), the inhibition is 2.87%.

On to `CN1CCN(C(=S)c2ccc(-c3cccc(Cl)c3Cl)o2)CC1`, for which the inhibition is 2.93%.

`Nc1c(Cl)ncnc1N/N=C/c1cccnc1`: the inhibition was 3.93%.

With `Cn1c(N2CCOCC2)cc(=O)n(C)c1=O`, the inhibition is -3.19%.

Regarding `COc1ccc(CCNC(=O)CSCc2ccc([N+](=O)[O-])cc2)cc1OC`, the inhibition was -5.73%.

Turning to `CCN(CC)c1ccc(C(=O)OCC(=O)Nc2ccc3[nH]c(=O)[nH]c3c2)cc1`, the inhibition was 6.23%.

Take `O=C(Nc1ccc(Br)cc1)C1CCCN(S(=O)(=O)c2cccnc2)C1` (configuration not stated): the inhibition was -3.26%.

As to `C=CCn1c(CNC(=O)c2ccco2)nnc1SCC(=O)Nc1cccc(F)c1`, the inhibition was 2.84%.

Turning to `CCn1c(SCc2nc3ccccc3c(=O)[nH]2)nc2ccccc21`, the inhibition is 11.6%.

As for `COc1ccc2cc(C#N)c(N3CCN(C(=O)c4ccccc4C)CC3)nc2c1`, the inhibition is 7.93%.

`COc1ccc2nc(N3CCC(O)CC3)c(C#N)cc2c1`: the inhibition is 1.43%.

As to `CC(C)CCNC(=O)CCn1c(=S)oc2ccccc21`, the inhibition is -7.67%.

Take `CC(=O)c1ccc(NC(=O)C(C)N2CCN(C/C=C/c3ccccc3)CC2)cc1` (configuration not stated): the inhibition was 53.1%.

For the compound `Fc1ccc(CSc2nnc(-c3cccnc3)n2Cc2ccco2)cc1`, the inhibition was -3.79%.

With `CCCc1nc2c(sc3nc4c(cc32)COC(C)(C)C4)c(=O)n1Cc1ccco1`, the inhibition is -1.51%.

`CCCCOC(=O)Nc1sc2c(c1C(=O)OC)CCC2`: the inhibition was -0.74%.

With `S=c1[nH]nc(CSCc2ccccc2Cl)n1C1CCCCC1`, the inhibition is 4.24%.

Regarding `C#CCOCCOCCOCCNc1nc(N2CCN(C(=O)[C@H](CCCCN)n3cc([C@@H](N)CC(C)C)nn3)CC2)nc(N2CCN(C(=O)[C@H](Cc3cc4ccccc4[nH]3)n3cc([C@@H](N)Cc4ccc(O)cc4)nn3)CC2)n1`, the inhibition was 59%.

On to `C#CCOCCOCCOCCNc1nc(N2CCOCC2)nc(N2CCN(C(=O)[C@H](Cc3cc4ccccc4[nH]3)n3cc([C@@H](N)Cc4ccc(O)cc4)nn3)CC2)n1`, for which the inhibition is 52%.

As to `C#CCOCCOCCOCCNc1nc(N2CCN(C(=O)[C@H](Cc3cc4ccccc4[nH]3)n3cc(C(N)CC(C)C)nn3)CC2)nc(N2CCN(C(=O)[C@H](CCC(=O)O)n3cc(C(N)[C@H](C)CC)nn3)CC2)n1` (some centres not stated), the inhibition was -7.16%.

In the case of `C#CCOCCOCCOCCNc1nc(N2CCN(C(=O)[C@H]([C@@H](C)CC)n3cc([C@@H](N)CC(C)C)nn3)CC2)nc(N2CCN(C(=O)[C@H](Cc3cc4ccccc4[nH]3)n3cc([C@@H](N)C(C)CC)nn3)CC2)n1` (some centres not stated), the inhibition was 45.6%.

As to `C#CCOCCOCCOCCNc1nc(N2CCN(C(=O)[C@H]([C@@H](C)CC)n3cc([C@@H](N)CC(C)C)nn3)CC2)nc(N2CCN(C(=O)[C@H](Cc3cc4ccccc4[nH]3)n3cc([C@@H](N)CC(C)C)nn3)CC2)n1`, the inhibition was 33.5%.

For the compound `C#CCOCCOCCOCCNc1nc(N2CCOCC2)nc(N2CCN(C(=O)[C@H](Cc3cc4ccccc4[nH]3)n3cc([C@@H](N)CC(C)C)nn3)CC2)n1`, the inhibition was -3.36%.

As to `CCOC(=O)C1CCN(C(=O)COc2ccc(S(=O)(=O)N3CCCC3)cc2C)CC1`, the inhibition was 8.86%.

Consider `N/C(=N\c1nc2c(c(=O)[nH]1)CCCC2)Nc1ccc(Oc2ccccc2)cc1`, for which the inhibition is 18%.

For the compound `Cn1c(=O)c2c(nc(CN3CCC(C(N)=O)CC3)n2Cc2c(Cl)cccc2Cl)n(C)c1=O`, the inhibition is -2.69%.

With `O=C(/C=C/c1ccc(F)cc1)N1CCCN(C(=O)/C=C/c2ccc(F)cc2)CC1`, the inhibition is 10.8%.

Regarding `Cc1ccc(/C=C/C(=O)N2CCN(c3ccc(F)cc3)CC2)o1`, the inhibition is -2.28%.

Turning to `CCOCCn1c(SCC)nc2c1c(=O)[nH]c(=O)n2C`, the inhibition is -10.1%.

In the case of `Cc1cc(C)nc(-n2nc(C)c(Oc3ccccc3O)c2C)n1`, the inhibition was -0.16%.

Turning to `Cc1nn(-c2ccccn2)c(C)c1Oc1ccccc1O`, the inhibition was 7.63%.

On to `Cc1cc(C)n(-c2nnc(C)c(=O)[nH]2)n1`, for which the inhibition is -3.09%.

`COc1ccc(Nc2nc(C)cc(=O)[nH]2)cc1`: the inhibition is -16.4%.

Turning to `Cc1cc(C)n(-c2nc(O)cc(=O)[nH]2)n1`, the inhibition was -5.24%.

Take `Cc1cc(Nc2ccc(Cl)cc2)n(-c2cccc(Cl)c2)n1`: the inhibition is 4.87%.

On to `Cc1ccc(OCC(=O)Nc2ccc(Cl)cc2C(=O)c2ccccc2)cc1`, for which the inhibition is -2.12%.

As for `CCOc1ccc(CNC(=S)N/N=C\c2ccc([N+](=O)[O-])cc2)cc1`, the inhibition is 2.73%.

For the compound `O=C(NCC(c1ccco1)N1CCCCC1)C(c1ccccc1)c1ccccc1` (configuration not stated), the inhibition is 2.31%.

On to `CC(Oc1ccc(Cl)cc1Cl)c1ccnc2nc(N3CCOCC3)nn12` (configuration not stated), for which the inhibition is 7.65%.

For `O=C1c2ccccc2C(Nc2ccc3nc(-c4cccnc4)[nH]c3c2)N1Cc1ccco1` (configuration not stated), the inhibition was 44%.

For `O=C1c2ccccc2C(Nc2ccc(S(=O)(=O)N3CCCCC3)cc2)N1Cc1ccco1` (configuration not stated), the inhibition is 2.32%.

For `COc1ccc(NC2c3ccccc3C(=O)N2Cc2ccco2)cc1OC` (configuration not stated), the inhibition was 8.29%.

In the case of `CCOc1ccccc1NC1c2ccccc2C(=O)N1Cc1ccco1` (configuration not stated), the inhibition is 11.3%.

On to `CCOC(=O)CNC(=O)CSc1nnc(-c2ccc(OC)cc2)n1CC`, for which the inhibition is -3.53%.

Consider `O=C(c1ccco1)N1CCN(Cc2nc(Cc3ccccc3)no2)CC1`, for which the inhibition was -8.56%.

Turning to `C#CCn1c(-c2ccccc2)ccc(C#N)c1=O`, the inhibition is 8.84%.

With `CCn1c(-c2ccccc2)ccc(C#N)c1=O`, the inhibition is -9.1%.

In the case of `CS(=O)(=O)N(CC(=O)Nc1cccc(Cl)c1Cl)c1ccccc1`, the inhibition is -0.62%.

Consider `O=C(COC(=O)c1ccc(=O)[nH]c1)Nc1cccc(S(=O)(=O)N2CCOCC2)c1`, for which the inhibition is 9.81%.

For the compound `CC1CCC/C(=N/NC(=O)c2ccccc2-n2cccc2)C1` (configuration not stated), the inhibition is -3.77%.

With `COc1ccc(-n2c(C)cc(/C=C3\C(=O)NN(c4ccccc4)C3=O)c2C)cc1`, the inhibition is 12.4%.

For the compound `Cc1sc2nc(CN(C(=O)NC3CCCCC3)C3CCCCC3)[nH]c(=O)c2c1C`, the inhibition was 3.17%.

Regarding `CC(=O)N(Cc1nc2sc(C)c(C)c2c(=O)[nH]1)C1CCCC1`, the inhibition is -8.34%.

Consider `O=C(Nc1ccncc1)c1ccc(NS(=O)(=O)c2cccc(F)c2)cc1`, for which the inhibition is 7.32%.

As for `CCN(Cc1ccccc1)c1ccc(/C=N/N2CCOCC2)cc1`, the inhibition is 2.24%.

Consider `NC(N)=N/N=C/c1ccccc1`, for which the inhibition was 12.3%.

Take `Cc1ccccc1CN1C[C@@H]2C[C@@H](c3cn[nH]c3-c3ccccc3)N3CCC[C@@]23C1=O`: the inhibition was -6.92%.

As for `O=C(Nc1ccn(Cc2c(F)c(F)cc(F)c2F)n1)c1ccc(COc2ccc(Cl)cc2Cl)o1`, the inhibition was 4.49%.

Consider `O=C(Nc1ccn(Cc2ccccc2F)n1)c1ccc(COc2cc(Cl)ccc2Cl)o1`, for which the inhibition is 10.4%.

Regarding `O=C(c1ccc(F)cc1F)N1CCN(c2ncccn2)CC1`, the inhibition was 3.87%.

Take `Cc1[nH]c2ccccc2c1/C=N/O`: the inhibition is 57.2%.

On to `Cc1[nH]c2ccccc2c1/C=N/n1cnnc1`, for which the inhibition is 3.82%.

As for `N#CC(C(=O)CCN1C(=O)C2CC=CCC2C1=O)c1nc2ccccc2[nH]1` (configuration not stated), the inhibition is -15.5%.

Regarding `O=C(Nc1nc2ccccc2[nH]1)C1CCCC1`, the inhibition was -2.34%.

For `N#CC(C(=O)C1CCCCC1)c1nc2ccccc2[nH]1` (configuration not stated), the inhibition was 56.9%.

On to `O=C(Nc1nc2ccccc2[nH]1)C1CC1`, for which the inhibition was -2.55%.

On to `O=C(c1ccc2c(c1)OCCO2)C1CCN(C(=O)c2ccc(F)c(F)c2)CC1`, for which the inhibition is 5.15%.

On to `Cc1cc(C)c(C(=O)C[n+]2cccc(C(N)=O)c2)c(C)c1`, for which the inhibition is -6.58%.

On to `Cc1oc(-c2ccccc2)nc1C(=O)N1CCN(c2ccc(F)cc2)CC1`, for which the inhibition was 0.48%.

With `O=C1N=C(N2CCOCC2)S/C1=C\c1ccc(-c2ccccc2Cl)o1`, the inhibition is 2.45%.

In the case of `Cc1ccccc1-c1ccc(/C=C2/SC(N3CCOCC3)=NC2=O)o1`, the inhibition is -0.65%.
